# In the supplement of paper PMC8728848:
# Only a selection was taken, and the strongest signals are over-represented in it overall.
# Key:
# Assay in all cases: glycan array binding signal (z-score within array); higher = stronger binding
# Details in all cases: glycan notation: IUPAC condensed, linker removed
# [1] = target: Fuc(a1-2)Gal
# Procedure, shortened: (§1)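 Glycan array data came from 3228 arrays in the Consortium for Functional Glycomics database, and only arrays with an available protein sequence were kept. Glycan names were put into IUPAC-condensed notation, and columns mapping to the same glycan were averaged. The binding signal is a within-array Z-score, averaged across arrays of one protein sequence run at different concentrations or buffers and across linkers. A negative Z-score can be read as non-binding.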
# [2] = target: Fuc(a1-2)Gal(b1-3)GalNAc(b1-4)[Neu5Ac(a2-3)]Gal(b1-4)Glc
# Procedure, shortened: as §1
# [3] = target: Fuc(a1-2)Gal(b1-3)GlcNAc(b1-3)[Neu5Ac(a2-6)Gal(b1-4)GlcNAc(b1-6)]Gal(b1-4)Glc
# Procedure, shortened: as §1
# [4] = target: Fuc(a1-2)[Gal(a1-3)]Gal(b1-3)GlcNAc
# Procedure, shortened: as §1
# [5] = target: Fuc(a1-2)[Gal(a1-3)]Gal(b1-4)[Fuc(a1-3)]Glc
# Procedure, shortened: as §1
# [6] = target: Fuc(a1-2)[Gal(a1-3)]Gal(b1-4)[Fuc(a1-3)]GlcNAc(b1-3)GalNAc
# Procedure, shortened: as §1
# [7] = target: Fuc(a1-3)[Gal(b1-4)]Glc6S
# Procedure, shortened: as §1
# [8] = target: Fuc(a1-3)[Gal3S(b1-4)]Glc
# Procedure, shortened: as §1
# [9] = target: Gal(a1-3)[Gal(a1-4)]Gal(b1-4)GlcNAc
# Procedure, shortened: as §1
# [10] = target: Gal(a1-4)Gal(b1-4)GlcNAc(b1-2)Man(a1-3)[Gal(a1-4)Gal(b1-4)GlcNAc(b1-2)Man(a1-6)]Man(b1-4)GlcNAc(b1-4)GlcNAc
# Procedure, shortened: as §1
# [11] = target: Gal(b1-2)Gal
# Procedure, shortened: as §1
# [12] = target: Gal(b1-3)GlcNAc(b1-3)Gal(b1-4)GlcNAc(b1-2)Man(a1-3)[Gal(b1-3)GlcNAc(b1-3)Gal(b1-4)GlcNAc(b1-2)Man(a1-6)]Man(b1-4)GlcNAc(b1-4)GlcNAc
# Procedure, shortened: as §1
# [13] = target: Gal(b1-4)Glc
# Procedure, shortened: as §1
# [14] = target: Gal(b1-4)GlcNAc(b1-2)[Gal(b1-4)GlcNAc(b1-4)]Man(a1-3)[GlcNAc(b1-4)][Gal(b1-4)GlcNAc(b1-2)[Gal(b1-4)GlcNAc(b1-6)]Man(a1-6)]Man(b1-4)GlcNAc(b1-4)GlcNAc
# Procedure, shortened: as §1
# [15] = target: Gal(b1-4)GlcNAc(b1-3)Gal(b1-4)GlcNAc(b1-3)Gal(b1-4)GlcNAc(b1-3)Gal(b1-4)GlcNAc(b1-3)Gal(b1-4)GlcNAc(b1-2)[Gal(b1-4)GlcNAc(b1-3)Gal(b1-4)GlcNAc(b1-3)Gal(b1-4)GlcNAc(b1-3)Gal(b1-4)GlcNAc(b1-3)Gal(b1-4)GlcNAc(b1-6)]Man(a1-6)[Gal(b1-4)GlcNAc(b1-3)Gal(b1-4)GlcNAc(b1-3)Gal(b1-4)GlcNAc(b1-3)Gal(b1-4)GlcNAc(b1-3)Gal(b1-4)GlcNAc(b1-2)Man(a1-3)]Man(b1-4)GlcNAc(b1-4)[Fuc(a1-6)]GlcNAc
# Procedure, shortened: as §1
# [16] = target: Gal(b1-4)GlcNAc(b1-3)Gal(b1-4)GlcNAc(b1-3)Gal(b1-4)GlcNAc(b1-3)Gal(b1-4)GlcNAc(b1-3)Gal(b1-4)GlcNAc(b1-3)Gal(b1-4)GlcNAc(b1-2)Man(a1-3)[Gal(b1-4)GlcNAc(b1-3)Gal(b1-4)GlcNAc(b1-3)Gal(b1-4)GlcNAc(b1-3)Gal(b1-4)GlcNAc(b1-3)Gal(b1-4)GlcNAc(b1-3)Gal(b1-4)GlcNAc(b1-2)Man(a1-6)]Man(b1-4)GlcNAc(b1-4)GlcNAc
# Procedure, shortened: as §1
# [17] = target: Gal3S(b1-4)Glc6S
# Procedure, shortened: as §1
# [18] = target: Gal3S6S(b1-4)GlcNAc
# Procedure, shortened: as §1
# [19] = target: Gal3S6S(b1-4)GlcNAc6S
# Procedure, shortened: as §1
# [20] = target: GalNAc(a1-3)GalNAc(b1-3)Gal(a1-4)Gal(b1-4)Glc
# Procedure, shortened: as §1
# [21] = target: GalNAc(b1-3)GlcNAc
# Procedure, shortened: as §1
# [22] = target: GalNAc(b1-4)Gal(b1-4)Glc
# Procedure, shortened: as §1
# [23] = target: GalNAc(b1-4)GlcNAc(b1-3)GalNAc(b1-4)GlcNAc
# Procedure, shortened: as §1
# [24] = target: Glc(a1-6)Glc(a1-6)Glc
# Procedure, shortened: as §1
# [25] = target: GlcNAc(b1-3)Fuc
# Procedure, shortened: as §1
# [26] = target: GlcNAc(b1-3)Gal(b1-4)GlcNAc(b1-3)Gal(b1-4)GlcNAc(b1-2)Man(a1-3)[GlcNAc(b1-3)Gal(b1-4)GlcNAc(b1-3)Gal(b1-4)GlcNAc(b1-2)Man(a1-6)]Man(b1-4)GlcNAc(b1-4)[Fuc(a1-6)]GlcNAc
# Procedure, shortened: as §1
# [27] = target: GlcNAc(b1-3)Gal(b1-4)GlcNAc(b1-3)Gal(b1-4)GlcNAc(b1-3)Gal(b1-4)GlcNAc(b1-3)Gal(b1-4)GlcNAc(b1-2)Man(a1-3)[GlcNAc(b1-3)Gal(b1-4)GlcNAc(b1-3)Gal(b1-4)GlcNAc(b1-3)Gal(b1-4)GlcNAc(b1-3)Gal(b1-4)GlcNAc(b1-2)Man(a1-6)]Man(b1-4)GlcNAc(b1-4)[Fuc(a1-6)]GlcNAc
# Procedure, shortened: as §1
# [28] = target: GlcNAc(b1-3)Gal(b1-4)GlcNAc(b1-6)[GlcNAc(b1-3)]Gal(b1-4)GlcNAc
# Procedure, shortened: as §1
# [29] = target: GlcNAc(b1-3)[GlcNAc(b1-6)]GalNAc
# Procedure, shortened: as §1
# [30] = target: GlcNAc(b1-4)[GlcNAc(b1-6)]GalNAc
# Procedure, shortened: as §1
# [31] = target: GlcNAc6S(b1-3)Gal(b1-4)GlcNAc
# Procedure, shortened: as §1
# [32] = target: Kdn(a2-3)Gal(b1-4)[Fuc(a1-3)]GlcNAc
# Procedure, shortened: as §1
# [33] = target: Man(a1-3)[Man(a1-6)]Man(a1-6)[Man(a1-3)]Man
# Procedure, shortened: as §1
# [34] = target: Neu5Ac(a2-3)Gal(b1-3)GlcNAc6S
# Procedure, shortened: as §1
# [35] = target: Neu5Ac(a2-3)Gal(b1-4)GlcNAc(b1-2)[Neu5Ac(a2-3)Gal(b1-4)GlcNAc(b1-6)]Man(a1-6)[Neu5Ac(a2-3)Gal(b1-4)GlcNAc(b1-2)Man(a1-3)][GlcNAc(b1-4)]Man(b1-4)GlcNAc(b1-4)GlcNAc
# Procedure, shortened: as §1
# [36] = target: Neu5Ac(a2-3)Gal(b1-4)GlcNAc(b1-3)Gal(b1-4)GlcNAc(b1-6)[Gal(b1-3)]GalNAc
# Procedure, shortened: as §1
# [37] = target: Neu5Ac(a2-3)Gal(b1-4)GlcNAc(b1-6)GalNAc
# Procedure, shortened: as §1
# [38] = target: Neu5Ac(a2-6)Gal(b1-4)GlcNAc(b1-3)Gal(b1-4)GlcNAc(b1-3)Gal(b1-4)GlcNAc(b1-2)Man(a1-3)[Neu5Ac(a2-6)Gal(b1-4)GlcNAc(b1-3)Gal(b1-4)GlcNAc(b1-3)Gal(b1-4)GlcNAc(b1-2)Man(a1-6)]GalNAc
# Procedure, shortened: as §1
# [39] = target: Neu5Ac(a2-6)Gal(b1-4)GlcNAc(b1-3)[Neu5Ac(a2-6)Gal(b1-4)GlcNAc(b1-6)]GalNAc
# Procedure, shortened: as §1
# [40] = target: Neu5Ac(a2-8)Neu5Ac(a2-3)[Gal(b1-3)GalNAc(b1-4)]Gal(b1-4)Glc
# Procedure, shortened: as §1
# [41] = target: Neu5Ac(a2-8)Neu5Gc(a2-3)Gal(b1-4)GlcNAc
# Procedure, shortened: as §1
binder,measurement,setting,value
PX9961K-bvu-480-28-480 (Bacteroides vulgatus) (protein) NKIPTTMAFRTVTDVDNAVNGLYDLMSGSGYYGAAMFAYGDMKGDDMQSSEESGVCNTCYMFNHRPNSLNAGSLWGRPFYILREAWNILNAIAEGKIESGDEKKLNALKGETMAVIALCQFDLTRCFGYPYTKDKGASLGAPLIDHLVGTYENPPRSTVAQAYDFIIETLEEAVTLMSEEKNNGRMNKYAARALLARIYLYHDDNRKAFDLADQLIKDADTSGSYALYPHEKYVAAWSVEAKFGSESFFEIANSVDDTPGRDSWGYLLNWYGYQKGFVTQKYAEQMLADPGDVRGHLLEENKYAGKTVWWLYKLRGTDLKTAPLECNNVVLRLSEVYLIAAEAGCKLGGDAAVQGLGYLNEIVKRGNPDNEVTMADYTLDRVLDERSKELVGEGHRFFDLLRNGKTIVRKGGYHLPSVDEEVDWDFYKCVLPIPEDQFIFSPEMEQNPGYPKN,glycan array binding signal (z-score),[1],-0.335
same,glycan array binding signal (z-score),[2],-0.817
same,glycan array binding signal (z-score),[3],-0.084
same,glycan array binding signal (z-score),[4],-0.605
same,glycan array binding signal (z-score),[5],0.151
same,glycan array binding signal (z-score),[6],-0.75
same,glycan array binding signal (z-score),[7],0.583
same,glycan array binding signal (z-score),[8],0.709
same,glycan array binding signal (z-score),[9],3.09
same,glycan array binding signal (z-score),[10],1.47
same,glycan array binding signal (z-score),[11],0.817
same,glycan array binding signal (z-score),[12],0.157
same,glycan array binding signal (z-score),[13],-0.177
same,glycan array binding signal (z-score),[14],0.328
same,glycan array binding signal (z-score),[15],1.61
same,glycan array binding signal (z-score),[16],1.2
same,glycan array binding signal (z-score),[17],0.273
same,glycan array binding signal (z-score),[18],0.512
same,glycan array binding signal (z-score),[19],1.05
same,glycan array binding signal (z-score),[20],-0.347
same,glycan array binding signal (z-score),[21],0.085
same,glycan array binding signal (z-score),[22],0.362
same,glycan array binding signal (z-score),[23],-0.336
same,glycan array binding signal (z-score),[24],-0.638
same,glycan array binding signal (z-score),[25],1.16
same,glycan array binding signal (z-score),[26],1.89
same,glycan array binding signal (z-score),[27],0.909
same,glycan array binding signal (z-score),[28],1.77
same,glycan array binding signal (z-score),[29],-0.501
same,glycan array binding signal (z-score),[30],0.135
same,glycan array binding signal (z-score),[31],1.58
same,glycan array binding signal (z-score),[32],-0.426
same,glycan array binding signal (z-score),[33],2.06
same,glycan array binding signal (z-score),[34],0.976
same,glycan array binding signal (z-score),[35],1.59
same,glycan array binding signal (z-score),[36],-0.074
same,glycan array binding signal (z-score),[37],-0.742
same,glycan array binding signal (z-score),[38],1.68
same,glycan array binding signal (z-score),[39],-0.532
same,glycan array binding signal (z-score),[40],-0.283
same,glycan array binding signal (z-score),[41],19.1
